Measurements reported in PubChem BioAssay AID1159580 (chemical genetic matrix, 2015).
Values joined by “and” are separate entries in the source; they are usually repeats but may differ in a detail not shown here. Equal values may be shown once. Hit rate of the full screen: of about 5,500 compounds, about 2,000 (36%) were called active. Inconclusive results (about 18%) are left out. Rule as the data show it: active = normalized growth mostly below about 0.91 (no sharp cut-off); inconclusive = no clear call, values can overlap the other calls; inactive = mostly above about 0.92. This is one part of the list.

Experiment: chemical genetic growth profiling, strain panel (AID 1159580);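 also: tested at 20 µM; growth read once vehicle control cultures reached saturation at 30 °C; 1 = growth at the plate median or of vehicle wells; lower values mean less growth of the strain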
Details: S. cerevisiae deletion strains, growth OD

Measured: normalized growth

CC(C)(Oc1ccc(CCNC(=O)c2ccc(Cl)cc2)cc1)C(=O)O
inactive: locus YAL013W, strain DEP1, hits give low values 1.02 | locus YAL021C, strain ccr4, hits give low values 0.982 | locus YAL026C, strain drs2, hits give low values 0.985 | locus YAL030W, strain snc1, hits give low values 0.996 | locus YBL061C, strain skt5, hits give low values 0.999 | locus YBR009C, strain hhf1, hits give low values 0.975 | locus YBR021W, strain FUR4, hits give low values 1.02 | locus YBR023C, strain chs3, hits give low values 0.986 | locus YBR171W, strain sec66, hits give low values 0.978 | locus YBR229C, strain ROT2, hits give low values 1.01 | locus YBR231C, strain swc5, hits give low values 1.01 | locus YBR279W, strain paf1, hits give low values 0.972 | locus YCL011C, strain gbp2, hits give low values 0.982 | locus YCL016C, strain dcc1, hits give low values 0.971 | locus YCL029C, strain bik1, hits give low values 1.02 | locus YCL069W, strain vba3, hits give low values 0.988 | locus YCR088W, strain abp1, hits give low values 0.985 | locus YDL005C, strain med2, hits give low values 0.984 | locus YDL035C, strain GPR1, hits give low values 1.04 | locus YDL040C, strain nat1, hits give low values 0.995 | locus YDL074C, strain BRE1, hits give low values 1.01 | locus YDL101C, strain DUN1, hits give low values 1.01 | locus YDL134C, strain PPH21, hits give low values 1.05 | locus YDL185W, strain tfp1, hits give low values 1.02 | locus YDL192W, strain arf1, hits give low values 1.01 | locus YDR001C, strain nth1, hits give low values 0.987 | locus YDR069C, strain doa4, hits give low values 0.968 | locus YDR101C, strain arx1, hits give low values 0.995 | locus YDR137W, strain rgp1, hits give low values 0.988 | locus YDR150W, strain NUM1, hits give low values 1.01 | locus YDR159W, strain sac3, hits give low values 0.939 | locus YDR162C, strain NBP2, hits give low values 1.03 | locus YDR195W, strain ref2 0.993 | locus YDR297W, strain sur2, hits give low values 0.998 | locus YDR318W, strain mcm21, hits give low values 1.02 | locus YDR334W, strain swr1, hits give low values 0.995 | locus YDR335W, strain msn5, hits give low values 0.977 | locus YDR388W, hits give low values 1.01 | locus YDR392W, strain spt3, hits give low values 0.882 | locus YDR502C, strain sam2, hits give low values 1.02 | locus YEL003W, strain gim4, hits give low values 1.01 | locus YEL037C, strain rad23, hits give low values 0.99 | locus YEL061C, strain CIN8 (second series), hits give low values 0.997 | locus YEL061C, strain CIN8, hits give low values 1.01 | locus YER015W, strain faa2, hits give low values 0.995 | locus YER016W, strain bim1, hits give low values 0.971 | locus YER110C, hits give low values 1 | locus YER111C, strain swi4, hits give low values 0.984 | locus YER155C, strain BEM2 (second series), hits give low values 0.975 | locus YER155C, strain BEM2, hits give low values 1.01 | locus YER167W, strain BCK2, hits give low values 1.01 | locus YFR010W, strain ubp6, hits give low values 1.01 | locus YGL078C, strain dbp3, hits give low values 1.02 | locus YGL086W, strain mad1, hits give low values 1.01 | locus YGL167C, strain pmr1, hits give low values 1 | locus YGL173C, strain kem1, hits give low values 1 | locus YGL227W, strain vid30, hits give low values 0.977 | locus YGL240W, strain doc1, hits give low values 0.984 | locus YGL248W, strain PDE1, hits give low values 1.01 | locus YGL253W, strain hxk2, hits give low values 0.994 | locus YGR078C, strain PAC10, hits give low values 1 | locus YGR135W, strain pre9, hits give low values 1.02 | locus YGR252W, strain gcn5, hits give low values 1.02 | locus YHR013C, strain ard1, hits give low values 0.963 | locus YHR027C, strain rpn1, hits give low values 0.986 | locus YHR030C, strain SLT2, hits give low values 1.02 and 0.997 | locus YHR079C, strain IRE1 (second series), hits give low values 1.02 | locus YHR079C, strain IRE1, hits give low values 0.995 | locus YHR094C, strain hxt1, hits give low values 1.01 | locus YHR129C, strain ARP1, hits give low values 1.01 | locus YHR142W, strain chs7, hits give low values 0.999 | locus YHR200W, strain rpn10, hits give low values 1.03 | locus YIL066C, strain RNR3, hits give low values 1.02 | locus YIL073C, strain SPO22, hits give low values 1.15 | locus YIL125W, strain kgd1, hits give low values 1.01 | locus YIR030C, strain dcg1, hits give low values 1.02 | locus YJL092W, strain hpr5, hits give low values 0.996 | locus YJL095W, strain BCK1 (second series), hits give low values 0.983 | locus YJL095W, strain BCK1, hits give low values 1 and 0.972 | locus YJL115W, strain asf1, hits give low values 0.978 | locus YJL129C, strain trk1, hits give low values 0.955 | locus YJL134W, strain LCB3, hits give low values 1.01 | locus YJL154C, strain vps35, hits give low values 0.98 | locus YJL164C, strain tpk1, hits give low values 0.986 | locus YJL166W, strain qcr8, hits give low values 0.992 | locus YJL168C, strain set2, hits give low values 1.01 | locus YJL187C, strain SWE1 (second series), hits give low values 1.01 | locus YJL187C, strain SWE1, hits give low values 0.996 | locus YJR043C, strain POL32, hits give low values 1.02 | locus YJR066W, strain TOR1, hits give low values 0.967
